The list is not random: actives were taken first. Their share in the collection is about 5.4%.
SKKanGAS inh: SKKanGAS growth inhibition; S. pyogenes SKKanGAS, kanamycin growth, BacTiter-Glo, 6 h; actives 1.3% (n = 300,000); inhibition, % at 7.5 µM;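 active = mean replicate score, as percent of positive control median, at least 50; inconclusive = mean below 50 but one replicate at or above 50; inactive = mean and every replicate below 50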;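 also: strain carries kanamycin resistance gene driven by streptokinase promoter and grows in 40 µg/ml kanamycin; loss of luminescence reflects streptokinase promoter inhibition or plain growth inhibition; 0% = median of DMSO wells and 100% = positive control at its reference dose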
MPTP inh: permeability transition pore inhibition; isolated mouse mitochondria, Ca2+ swelling absorbance, 30 min; inhibition, % at 10 µM; actives 1.4% (n = 360,000); AID 602449;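 active = inhibition of 50% or more, scaled per plate between neutral and stimulator controls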;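 also: 0% = DMSO wells given calcium and 100% = 1 mM EGTA wells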
Mdm2-MdmX inh: human Mdm2/MdmX binding inhibition. SaOS-2 split-luciferase Mdm2/MdmX complementation, luminescence. actives 3% (n = 330,000). inhibition, % at 8 µM. O15151+Q00987. AID 485346;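 active = inhibition of at least 50% at 8 µM in the primary screen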
Target sequence (O15151 whole entry, looked up): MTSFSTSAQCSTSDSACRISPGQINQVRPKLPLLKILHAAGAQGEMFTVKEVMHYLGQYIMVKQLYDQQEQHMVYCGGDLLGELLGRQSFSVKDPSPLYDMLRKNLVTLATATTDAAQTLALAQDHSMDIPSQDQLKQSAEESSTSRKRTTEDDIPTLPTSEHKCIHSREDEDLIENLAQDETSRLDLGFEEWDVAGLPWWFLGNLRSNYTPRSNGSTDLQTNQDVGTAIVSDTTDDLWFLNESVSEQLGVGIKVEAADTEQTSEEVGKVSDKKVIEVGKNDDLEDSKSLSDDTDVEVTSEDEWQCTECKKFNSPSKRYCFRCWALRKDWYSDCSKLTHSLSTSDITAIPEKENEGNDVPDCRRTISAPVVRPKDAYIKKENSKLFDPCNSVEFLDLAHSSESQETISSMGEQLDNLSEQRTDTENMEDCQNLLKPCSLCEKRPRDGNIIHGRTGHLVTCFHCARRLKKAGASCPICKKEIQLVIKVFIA
Target sequence (Q00987 whole entry, looked up): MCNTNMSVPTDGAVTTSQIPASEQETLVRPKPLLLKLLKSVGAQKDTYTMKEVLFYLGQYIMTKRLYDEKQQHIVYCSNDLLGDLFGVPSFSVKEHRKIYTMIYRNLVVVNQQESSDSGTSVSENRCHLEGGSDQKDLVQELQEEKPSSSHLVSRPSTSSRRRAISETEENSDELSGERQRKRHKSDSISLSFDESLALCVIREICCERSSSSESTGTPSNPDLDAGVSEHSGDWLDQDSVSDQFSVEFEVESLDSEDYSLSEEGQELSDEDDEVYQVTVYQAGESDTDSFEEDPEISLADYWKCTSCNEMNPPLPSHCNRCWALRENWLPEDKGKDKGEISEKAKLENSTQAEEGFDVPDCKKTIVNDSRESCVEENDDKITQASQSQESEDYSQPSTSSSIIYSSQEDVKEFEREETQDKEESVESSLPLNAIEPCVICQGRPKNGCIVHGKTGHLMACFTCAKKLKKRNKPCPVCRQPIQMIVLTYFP
CSC inhib: cancer stem cell inhibition; cancer stem cell-like cells viability, luminescence; inhibition, % at 7.5 µM; actives 1.1% (n = 300,000); in the data active = inhibition above about 75%; inconclusive = no clear call, values can overlap the other calls; tested in HMLE shEcad cells
Calb FLC: C. albicans growth modulation with fluconazole | C. albicans CaCi-2 (fluconazole-resistant clinical isolate) + fluconazole, Alamar Blue growth, 48 h | growth inhibition, % (concentration not given with the values) | actives 0.57% (n = 300,000);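 active = growth inhibition above about 58% in most replicates, limit read from the data, passing the limit was not always enough; inconclusive = exactly half the replicates above a set limit; inactive = most replicates below a set limit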;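 also: all wells also contain fluconazole at 8 µg/ml as a sub-toxic cotreatment; 0% = median of DMSO wells and 100% = median of geldanamycin control wells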
Beta cell apopt: blocks beta cell apoptosis; actives 0.8% (n = 300,000); INS-1E cytokine-induced death, ATP luminescence, 48 h; percent of positive-control rescue, neutral wells zero; AID 435005; protection from apoptosis, % (test concentration not listed);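 active = Every replicate reaches about 75%, or at least half do and their mean reaches it too, limit read from the data; inconclusive = At least half of replicates reach the limit but their mean does not; inactive = Under half of replicates reach the limit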;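 also: 0% = cytokine-treated negative control wells and 100% = positive control rescue; higher means more ATP so stronger rescue from cytokine killing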
Mdm2-MdmX conf: human Mdm2/MdmX binding inhibition, confirmed | inhibition, % at 8 µM | luminescent assay | actives 55% (n = 10,000) | shares compounds with Mdm2-MdmX inh; in the data active = inhibition above about 40%
FLuc counter: inhibits full-length luciferase, flagging false Mdm2/MdmX hits; shares compounds with Mdm2-MdmX inh; SaOS-2 full-length luciferase counterscreen, luminescence; inhibition, % at 8 µM; actives 77% (n = 6,200); AID 504607;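 active = mean inhibition at 8 µM reaching about 37%, which flags the compound as non-specific, limit read from the data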;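 also: p53-null SaOS-2 cells with luciferase driven by a doxycycline-inducible promoter; compound on cells about two nights before reading with doxycycline added after day one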
Active calls of the source: *; ? = inconclusive; · = no result shown.

SMILES | SKKanGAS inh | MPTP inh | Mdm2-MdmX inh | CSC inhib | Calb FLC | Beta cell apopt | Mdm2-MdmX conf | others
COCCCNc1nc(N)c([N+](=O)[O-])c(Nc2cc(OC)ccc2OC)n1 | 26 | 4 | 70* | -4 | -5 | -8 | 27
CS(=O)(=O)c1ccc(C(=O)OCC(=O)NC(=O)C2COc3ccccc3O2)cc1[N+](=O)[O-] (configuration not stated) | · | 0 | 51* | 11 | · | -42 | 26
CC(C)c1cccc(-c2ccc3c(c2)S(=O)(=O)c2cccc(C(=O)NCc4ccccc4)c2C3=O)c1 | · | 2 | 59* | · | · | 15 | 30
CC1CCCCC12NC(=O)N(CC(=O)Nc1ccc3c(c1)OCCCO3)C2=O (configuration not stated) | · | -3 | 9 | -15 | · | -5 | ·
CCOc1ccc(N(CC(=O)Nc2ccccc2OC)S(=O)(=O)c2ccccc2)cc1 | 1 | 0 | 58* | 70 | -6 | 16 | 63* | FLuc counter=79*
COc1ccc(C(CNC(=O)c2ccc3c(c2)OCCO3)N(C)C)cc1 (configuration not stated) | -2 | 1 | -3 | 0 | -24 | -2 | ·
O=C(NCCN1CCNC1=O)c1ccc2sc([C@@H]3O[C@H](CO)[C@H](O)[C@H](O)[C@H]3O)nc2c1 | · | 0 | · | · | · | · | ·
CC1c2ccccc2SC(CCCN(C)C)c2ccccc21 (configuration not stated) | 4 | 0 | 52* | 10 | -9 | 3 | 3
O=C(NC(=S)Nc1ccccc1N1CCOCC1)c1cccc([N+](=O)[O-])c1 | 4 | -1 | 14 | 59 | -2 | 12 | ·
Cc1ccnc(NC(=O)CSc2nnc3c(n2)[nH]c2ccccc23)c1 | -1 | · | 55* | 18 | 21 | -19 | 56* | FLuc counter=99*
COC(=O)c1c(N)n(CCCN2CCOCC2)c2nc3ccccc3nc12 | -5 | 0 | -12 | -3 | 0 | -10 | ·
S=C(NCCc1ccccn1)Nc1ccc(Cl)cc1 | -4 | 0 | -2 | -4 | -7 | -5 | ·
CCN1CCN(CCNC(=O)c2ccc(/C=C3\Sc4ccccc4N(Cc4ccccc4F)C3=O)cc2)CC1 | 8 | -4 | 92* | 20 | 44 | 4 | 52* | FLuc counter=46*
CCCNC(=O)C(Cc1ccc(Cl)cc1)NC(=O)c1ccc(-c2ccccc2)cc1 (configuration not stated) | · | 0 | 59* | 5 | · | 24 | 17
O=C(NCCCN1CCCC1)c1ccc2c(c1)N(Cc1cccc(Cl)c1)C(=O)c1ccccc1S2=O (configuration not stated) | 0 | -1 | 53* | -7 | -6 | -4 | 14
NC(=O)c1nc(-c2cccs2)nc2c1[nH]c(=O)n2-c1ccc(F)cc1 | -11 | 2 | 100* | 18 | 3 | 42 | 67* | FLuc counter=81*
COc1ccc(-c2noc(N3CCC(C(=O)NCc4ccc(Cl)cc4)CC3)n2)cc1 | -4 | -1 | 21 | 9 | -7 | 15 | ·
O=C(NNc1c2ccccc2nc2ccccc12)c1ccccc1Cl | 19 | 0 | 19 | 12 | 8 | 5 | ·
Cc1nnc(SCc2cc(=O)[nH]c(/N=C(\N)Nc3ccccc3)n2)s1 | -1 | 0 | 36 | 4 | -4 | -1 | ·
O=c1oc2ccccc2cc1-c1csc(Nc2nc3ccc(F)cc3s2)n1 | -5 | · | 40 | 24 | -1 | 64 | ·
COc1ccc(-n2nc(C#N)c(Cl)cc2=O)cc1 | · | 0 | 100* | · | · | · | 100* | FLuc counter=53*
COc1ccc(Nc2ncnc3ccc(Br)cc23)cc1OC | -4 | 0 | 58* | 3 | 1 | -13 | 64* | FLuc counter=31
O=C(CN1C2=NCCCN2c2ccccc21)c1ccc(Cl)cc1Cl | -19 | 1 | 34 | 12 | 1 | 0 | ·
Cc1ccc(NC(=O)Nc2ccc3c(c2)CCC3)cc1 | -2 | 1 | -27 | 18 | 2 | 4 | ·
CC(C)OC(=O)/C(=C\c1cccnc1)NC(=O)c1ccccc1 | 7 | 0 | 7 | -20 | -3 | -12 | ·
SMILES | SKKanGAS inh | MPTP inh | Mdm2-MdmX inh | CSC inhib | Calb FLC | Beta cell apopt | Mdm2-MdmX conf | others
COc1cccc(NC(=O)c2cc(-c3ccncc3)nc3c(C)cc(C)cc23)c1 | 5 | 1 | 22 | 39 | -2 | 6 | ·
CCOc1ccc(CCNC(=O)c2cc(S(=O)(=O)N3CCOCC3)ccc2C)cc1OCC | -7 | 1 | 33 | -7 | 2 | -4 | ·
CCCCCCCC[n+]1cccc2c3ccccc3ccc21 | 17 | 43 | 86* | 32 | 102* | 108* | 84* | FLuc counter=23
Cc1c(O)ccc2c(-c3ccccc3)cc(=O)oc12 | 4 | 2 | 33 | 16 | 26 | 5 | ·
CC1CC1C(=O)Nc1ccc(-c2ccccc2)cc1 (configuration not stated) | 13 | 6 | -46 | 13 | ? | 5 | ·
CN(C)c1ccc(/C=C2\C(=N)N3C(=NC2=O)Sc2cc(S(C)(=O)=O)ccc23)cc1 | 19 | · | 89* | 8 | 2 | · | -4
COc1ccccc1NS(=O)(=O)c1cc(NC(=O)c2sc3cc(Cl)ccc3c2Cl)ccc1C | 15 | 5 | 53* | -6 | -20 | -3 | 33 | FLuc counter=104*
COc1cccc(/C=N/NC(=O)c2cc3c(OC)ccc(OC)c3[nH]2)c1O | 106* | 2 | 62* | 103* | -19 | 86* | 63* | FLuc counter=38*
CCN(CC)S(=O)(=O)c1cccc(C(=O)N/N=C(\C)c2ccc(O)cc2O)c1 | 5 | 4 | 73* | · | -12 | · | 57* | FLuc counter=106*
CC(=O)N(CCC(Cc1ccccc1)c1ccc2c(c1)OCO2)Cc1ccccc1F (configuration not stated) | 33 | 1 | 41 | 24 | 10 | -7 | ·
CCOc1ccc(/C=C2\SC(=S)N(CCC(=O)N(CCO)c3ccccc3)C2=O)cc1 | 15 | 1 | 65* | 9 | -6 | -40 | 17
Cc1cc(C)c2nc(N3CCC(C(=O)NCCCN4CCCCC4)CC3)sc2c1 | 1 | 0 | 84* | -2 | 42 | 7 | 43* | FLuc counter=46*
Cc1cc(C(=O)Cn2nnc3ccccc3c2=O)c(C)n1-c1ccccc1F | 5 | -2 | 85* | 44 | 23 | 3 | 78* | FLuc counter=103*
O=c1c2ccccc2nnn1CSc1nnc2sc3ccccc3n12 | 1 | · | 53* | -5 | -12 | 2 | 54* | FLuc counter=113*
CCN1CCN(Cc2ccc(NC(=O)c3cc(NC(=O)c4ccno4)cc(OC)c3)cc2C(F)(F)F)CC1 | 6 | 1 | 55* | 9 | 8 | -2 | 38 | FLuc counter=61*

Compound activity from PubChem BioAssay.
